High-throughput results (PubChem BioAssay)
NPR2 activator = human GC-B receptor activators, primary screen, HEK293 GC-B cells, cGMP TR-FRET, EC30 CNP; Atrial natriuretic peptide receptor 2 (Homo sapiens), P20594; 0% at EC30 CNP, 100% saturating CNP; activation, % at 10 µM; 0.11% of 370,000 active; AID 1920062, 2024;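 active means activation at 10 µM reaching about 35% in either raw or pattern-adjusted values, limit read from the data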
Rev-erbA mod = modulators of Rev-erb alpha DNA binding, primary screen, biochemical, FITC-DNA, fluorescence polarization, uHTS | Rev-erbα–FITC-DNA binding, 90 min | 0.79% of 370,000 active | activity, % at 10 µM | AID 1259318, 2017;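 active means activity above about 14%, limit read from the data; passing the limit was not always enough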
NPR1 activator = GC-A stimulated cGMP production enhancers – HEK293 GC-A cells, cGMP TR-FRET, EC30 ANP, primary screen; Atrial natriuretic peptide receptor 1 (Homo sapiens), P16066; 0% at EC30 ANP, 100% saturating ANP; activation, % at 10 µM; 0.14% of 370,000 active; AID 1671463, 2021; in the data active means activation above about 40%
PG9 binder = binders of HIV-1 gp120 antibody PG9, primary screen, biochemical, TR-FRET; 0.43% of 360,000 active; inhibition, % at 6.7 µM; TR-FRET gp120-PG9 antibody binding; AID 624416, 2012; HIV-1 gp120 / PG9 antibody interaction; in the data active means inhibition above about 8.5%
V-ATPase pH = regulators of yeast V-ATPase proton pumping, primary screen, pHLuorin cytosolic pH fluorescence; S. cerevisiae; response, % at 10 µM; 0.37% of 350,000 active; AID 504577, 2011; in the data active means response mostly above about 7.3%, no sharp cut-off; inactive means mostly below about 5.4%; further: actives read high
NR1D1 mod conf = modulators of Rev-erb alpha DNA binding, confirmation, biochemical, FITC-DNA, fluorescence polarization, single point; shares compounds with Rev-erbA mod; 90 min; activation, % at 25 µM; 61% of 3,000 active; AID 1259319, 2017;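 active means activation at or above a set limit, or at least 3 SD above the negative control mean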
RORg DNA counter = modulation of RORgamma DNA binding, dose response, counter-screen for Rev-erb alpha modulator project, biochemical, fluorescence polarization, FITC-DNA; AID 1259320, 2017; IC50, µM; 8% of 910 active; purified RORgamma protein-FITC-DNA binding; shares compounds with Rev-erbA mod;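 active means Compounds whose fitted half-maximal concentration for disrupting protein-DNA binding is below 10 micromolar; the record names Rev-erb in its text, so the target is in doubt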
Large screens that a line does not name were inactive (follow-up assays come after a bar, where shown). Rows were chosen to be rich in hits. Some 1.6% of all compounds tested hit in one or more screens of this group.

COc1ccc(/C=C2/SC(=O)N(CC(=O)Nc3cc(C)on3)C2=O)cc1OC	Rev-erbA mod 49 | NR1D1 mod conf 27
O=C(O)CSc1cnc2ccccc2n1	none
COC(=O)[C@@]12CCCCN1[C@H](c1ccc(-c3cc(C(C)=O)cs3)cc1)[C@H]1C(=O)N(C)C(=O)[C@H]12	Rev-erbA mod 30.5 | NR1D1 mod conf 21.8
COc1cccc(OC)c1NC(=O)OCCN1CCCC12CCC(c1ccccc1)CC2 (stereo unspecified)	none (no result: PG9 binder, V-ATPase pH)
Cc1sc2nc(-c3ccco3)oc(=O)c2c1C	none
O=C(NC1CCCCN(Cc2cccc(Cl)c2)C1=O)c1ccc(Cl)cc1Cl (stereo unspecified)	none (no result: PG9 binder, V-ATPase pH)
CCOC(=O)N1CCN(C(=O)c2ccc(C#CC3(O)CCCCC3)cc2)CC1	none
CCc1nc(SCC(=O)NC2CCCC2)c2oc3ccccc3c2n1	Rev-erbA mod 39.3 | NR1D1 mod conf 56.0 | RORg DNA counter inactive
CC1CCCC(NC(=O)CSC2=Nc3ccccc3C3CC=NN23)C1C (stereo unspecified)	Rev-erbA mod 17 | NR1D1 mod conf inactive
Nc1nc(=O)n(C2OC(CO)C(O)C2O)cc1F (stereo unspecified)	none (no result: V-ATPase pH)
CC(C)CCN(C)C1CCN(C(=O)Nc2ccccc2)CC1	none (no result: PG9 binder, V-ATPase pH)
O=C(OCC#CCSc1nnc(-c2ccc(F)cc2)o1)c1ccc(F)cc1	none (no result: PG9 binder, V-ATPase pH)
COc1cccc(CNC(=O)c2cccc(NC3=NC4CS(=O)(=O)CC4S3)c2)c1 (stereo unspecified)	none
COc1ccc(C(=O)Nc2ccc(Oc3ncnc4sc(-c5ccccc5)cc34)cc2)cc1OC	none
COc1nc(-c2ccccc2)ccc1-c1noc(-c2ccccc2F)n1	Rev-erbA mod 29 | NR1D1 mod conf inactive
CC(=O)Nc1ccc(/C=C/COC(C)=O)cc1C	none (no result: PG9 binder, V-ATPase pH)
Cc1ccccc1Cn1cc(CN2[C@@H](CC(C)C)COc3cc(Br)ccc3S2(=O)=O)nn1	none (no result: PG9 binder, V-ATPase pH)
CC(C)(C)NC(=O)[C@H]1CCC2C3CCC4NC(=O)C=C[C@]4(C)C3CC[C@@]21C (stereo partly specified)	none (no result: NPR2 activator, NPR1 activator, PG9 binder, V-ATPase pH)
COc1ccc(/C=C2/SC(=O)N(CCC(=O)Nc3ccc(C)cc3)C2=O)cc1OC	Rev-erbA mod 30 (no result: V-ATPase pH) | NR1D1 mod conf 25
Cc1ccc(NC(=O)c2ccc3nsnc3c2)c(Cl)c1	Rev-erbA mod 27 | NR1D1 mod conf inactive
Cc1nn(Cc2ccc(Cl)cc2)c(C)c1NC(=O)CSc1nc2c(c(C(F)(F)F)n1)CCc1ccccc1-2	Rev-erbA mod 32.4 | NR1D1 mod conf 25.1
COc1ccccc1-c1ccc2c(c1)C(C)(Cc1ccccc1C#N)C(=O)N2 (stereo unspecified)	Rev-erbA mod 48 (no result: V-ATPase pH) | NR1D1 mod conf 42 | RORg DNA counter inactive
Cc1ccccc1CN1CCCCC(NC(=O)Nc2cccc(F)c2)C1=O (stereo unspecified)	none (no result: PG9 binder, V-ATPase pH)
Cc1cc(NC(=O)C(C)Sc2nc(-c3cccs3)nc3ccccc23)no1 (stereo unspecified)	Rev-erbA mod 41.8 | NR1D1 mod conf inactive
O=C(c1ccc(OC2CCN(Cc3ccccc3O)CC2)cc1)N1CCCCC1	Rev-erbA mod 36 | NR1D1 mod conf inactive
COc1ccc(Cl)cc1Nc1nc(C)nc2c1oc1ccccc12	Rev-erbA mod 15.5 | NR1D1 mod conf 23.3
O=C(Nc1cccc(-c2csc(Nc3ccccc3)n2)c1)c1ccccc1	none
COc1cccc(CN2CCC(Oc3ccc(C(=O)N4CCCCC4)cc3)CC2)c1O	none
COC(=O)C1CN(Cc2cn(CCOC(C)=O)nn2)CCS(=O)(=O)N1Cc1ccccc1 (stereo unspecified)	none (no result: PG9 binder, V-ATPase pH)
CCOC(=O)Cc1csc(/N=C/c2c(O)n(-c3ccc(C)c(C)c3)c(=O)c3ccccc23)n1	Rev-erbA mod 23 | NR1D1 mod conf inactive
COC(=O)c1sc2nc3c(cc2c1N)C(=O)CC(C)(C)C3	Rev-erbA mod 70 | NR1D1 mod conf 44 | RORg DNA counter inactive
Nc1nc(-c2ccccc2)c(N=Nc2ccccc2Cl)s1	Rev-erbA mod 30 | NR1D1 mod conf 27
COc1ccc2cc(C#N)c(SCC(=O)N3CCCC3)nc2c1	none
CNC(=O)c1ccsc1NC(=O)c1sc2ccccc2c1Cl	Rev-erbA mod 96 | NR1D1 mod conf 72 | RORg DNA counter inactive
CCOC(=O)c1c(-c2ccccc2)csc1NC(=O)/C(C#N)=C/c1ccc(OC)c(OC)c1	none
COc1nc(-c2ccc(C)cc2)ccc1-c1noc(-c2cccnc2)n1	Rev-erbA mod 22 | NR1D1 mod conf inactive
CCCCc1oc2ccc(NS(C)(=O)=O)cc2c1C(=O)c1ccc(OCCCN(CCCC)CCCC)cc1	none (no result: NPR2 activator, NPR1 activator, PG9 binder, V-ATPase pH)
CCCCC(=O)O[C@]1(C(=O)CO)CCC2C3CCC4=CC(=O)CC[C@]4(C)C3[C@@H](O)C[C@@]21C (stereo partly specified)	none (no result: NPR2 activator, NPR1 activator, PG9 binder, V-ATPase pH)
N#C/C(=C\c1ccc(N2CCOCC2)o1)C(=O)NCC1CCCO1 (stereo unspecified)	Rev-erbA mod 20.7 | NR1D1 mod conf inactive
CCCNC(=O)c1c(NC(=O)C2COc3ccccc3O2)sc2c1CCCC2 (stereo unspecified)	Rev-erbA mod 49 | NR1D1 mod conf inactive
COc1cc(C(=O)NCC(=O)NCCN2C(=O)S/C(=C\c3ccccc3Cl)C2=O)cc(OC)c1OC	none
COc1ccc(C(C(=O)NC(C)(C)C)n2c(COc3ccc(C)cc3)nc3ccccc32)cc1 (stereo unspecified)	none (no result: V-ATPase pH)
O=C(Cn1nnc(-c2ccccc2F)n1)Nc1ccc(Cl)cc1	none (no result: PG9 binder, V-ATPase pH)
COc1ccccc1C(=O)Nc1ccc(Oc2ncnc3sc(-c4ccccc4)cc23)cc1	Rev-erbA mod 46 | NR1D1 mod conf 21
COc1ccc(CNC(=O)C2CCC(CNS(=O)(=O)c3cccc4nsnc34)CC2)cc1 (stereo unspecified)	Rev-erbA mod 72 | NR1D1 mod conf 52 | RORg DNA counter inactive
COc1ccc(CC(=O)Nc2ccc(-c3cn4ccc(C)cc4n3)cc2)cc1	Rev-erbA mod 16 | NR1D1 mod conf inactive
O=C(NCc1ccc2c(c1)OCO2)C1CCC(CNS(=O)(=O)c2cccc3nsnc23)CC1 (stereo unspecified)	Rev-erbA mod 34 | NR1D1 mod conf 28 | RORg DNA counter inactive
OC(c1ccccc1)(c1ccccc1)C1CCN(CCCNc2ccccc2F)CC1	none (no result: PG9 binder, V-ATPase pH)
C=COC(=O)c1sc2nc(C)cc(C)c2c1N	Rev-erbA mod 24 | NR1D1 mod conf inactive
